Paper PMC5540273 (PLoS ONE, 2017)
Several values for one entry are separate records, joined by “and”; a condition that tells them apart may be missing. Equal values may be shown once. Read-outs that look alike come from different tables or passages of the source.

Legend:
[1] = system: TAOK2; conditions: concentration: 1 μM, replicates: in singlicate; n = 1
[2] = system: TAOK3; conditions: concentration: 1 μM, replicates: in singlicate, n = 1
[3] = system: TBK1; conditions: concentration: 1 μM, replicates: in singlicate, n = 1
[4] = system: TEC; conditions: concentration: 1 μM, replicates: in singlicate, n = 1
[5] = system: TESK1; conditions: concentration: 1 μM, replicates: in singlicate, n = 1
[6] = system: TGFBR1; conditions: n = 1
[7] = system: TGFBR2; conditions: concentration: 1 μM, replicates: in singlicate, n = 1
[8] = system: TIE1; conditions: concentration: 1 μM, replicates: in singlicate, n = 1
[9] = system: T1, TIE2; conditions: concentration: 1 μM, replicates: in singlicate, n = 1
T1 construct: gene TEK

[10] = system: TLK1; conditions: concentration: 1 μM, replicates: in singlicate, n = 1
[11] = concentration: 1 μM, replicates: in singlicate
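Also: KINOMEscan kinase panel screen.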

CC(C)(CN)c1nc(-c2ccc(Cl)c(O)c2)c(-c2ccncc2)[nH]1.O=C(O)C(F)(F)F [SB-477794]
%Inh [1]: 0%
%Inh ([2]; 1 µM): 6% and 0%
%Inh ([3]; 1 µM): 0% and 5%
%Inh ([4]; 1 µM): 13% and 0%
%Inh ([5]; 1 µM): 100% and 56%
%Inh ([6]; concentration: 1 μM, replicates: in singlicate, 1 µM): 98.8% and 96.2%
%Inh ([7]; 1 µM): 99.2% and 99.6%
%Inh ([8]; 1 µM): 1% and 0%
%Inh ([9]; 1 µM): 3% and 22%
%Inh ([10]; 1 µM): 20% and 11%

O=C(Nc1cccc(-c2nn3ncccc3c2-c2ccnc(Nc3cccc(C(F)(F)F)c3)n2)c1)c1c(F)cccc1F [GSK299495]
%Inh [1]: 41%
%Inh [2]: 63%
%Inh [3]: 6%
%Inh [4]: 96.8%
%Inh [5]: 15%
%Inh [6, 11]: 8%
%Inh [7]: 1%
%Inh [8]: 10%
%Inh [9]: 0%
%Inh [10]: 0%

NS(=O)(=O)CCc1cccc(Nc2nccc(-c3c(-c4cccc(NC(=O)c5c(F)cccc5F)c4)nn4ccccc34)n2)c1 [GSK336735]
%Inh [1]: 32%
%Inh [2]: 88%
%Inh [3]: 15%
%Inh [4]: 95.6%
%Inh [5]: 50%
%Inh [6, 11]: 3%
%Inh [7]: 20%
%Inh [8]: 96.8%
%Inh [9]: 91.1%
%Inh [10]: 8%

Fc1ccc(-c2ncn(CCCN3CCOCC3)c2-c2ccccn2)cc1 [SB-211742]
%Inh [1]: 5%
%Inh [2]: 0%
%Inh [3]: 21%
%Inh [4]: 0%
%Inh [5]: 0%
%Inh [6, 11]: 52%
%Inh [7]: 6%
%Inh [8]: 0%
%Inh [9]: 27%
%Inh [10]: 0%

O=C(NCCCN1CCOCC1)c1cccc(Nc2nccc(Nc3ccc(Oc4ccccc4)cc3)n2)c1 [GW663929]
%Inh [1]: 0%
%Inh [2]: 0%
%Inh [3]: 26%
%Inh [4]: 70%
%Inh [5]: 0%
%Inh [6, 11]: 0%
%Inh [7]: 7%
%Inh [8]: 11%
%Inh [9]: 0%
%Inh [10]: 18%

NCCNS(=O)(=O)c1ccc(-c2ccnc3[nH]ccc23)cc1 [GSK977617]
%Inh ([2]; 1 µM): 0% and 2%
%Inh ([3]; 1 µM): 27% and 24%
%Inh ([5]; 1 µM): 14% and 13%
%Inh ([8]; 1 µM): 32% and 23%
%Inh ([10]; 1 µM): 36% and 13%

CN(C(=O)c1ccc(-c2cc(-c3c[nH]nc3-c3ccccn3)ccn2)cc1)C1CCOCC1 [GW810083]
%Inh ([6]; 1 µM): 77%

Cc1cccc(-c2nc(Nc3ccc4ncsc4c3)c3ccccc3n2)n1 [GW867588]
%Inh ([6]; 1 µM): 55%
